Format in all cases: functional
The subject of assay [1] is Plasmodium falciparum. The experiment in a line: GSK_TCMDC: Inhibition of Plasmodium falciparum 3D7 in whole red blood cells, using parasite LDH activity as an index of growth. Test compounds present at 2uM.
Assay [2] deals with Plasmodium falciparum. The experiment in a line: GSK_TCMDC: Inhibition of Plasmodium falciparum Dd2 in whole red blood cells, using parasite LDH activity as an index of growth. Test compounds present at 2uM.
The subject of a further assay is HepG2. The experiment in a line: GSK_TCMDC: Percent inhibition of human HepG2 cell line. Test compounds present at 10uM.

In ChEMBL document CHEMBL1157539, “Thousands of chemical starting points for antimalarial lead identification” (Nature, 2010) one finds Inhibition data, which are given here for 27 molecules.

A word on the Inhibition: it is the change of the read-out against control, counted positive when it falls. The low end stands for a response near the control, the high end for a response far below the control. For `CCCNC[C@@H](O)[C@H](Cc1ccccc1)NC(=O)c1cc2c3c(c1)c(CC)cn3CCS(=O)(=O)N2C`, the Inhibition is reported as 97% with Plasmodium falciparum [1], 98% with Plasmodium falciparum [2] and 0% with HepG2.

As to `CC(C)c1nc(N2CCN(C(=S)NCc3ccccc3)CC2)c(C#N)c2c1COC(C)(C)C2`, the Inhibition with Plasmodium falciparum [1] is 99%; with Plasmodium falciparum [2], 100%; with HepG2, 0%.

Consider `Cc1cc(N2CCCC2)nc(Nc2ccc(NC(=O)CC(C)C)cc2)n1`, for which the Inhibition with Plasmodium falciparum [1] is listed as 95%; in the assay with Plasmodium falciparum [2], 53%; in the assay with HepG2 it was 37%.

Take `O=C(Nc1cccc(-c2cccc(-c3nc4cc(F)ccc4[nH]3)c2)c1)Nc1ccc(F)c(F)c1F`: the Inhibition in the assay with Plasmodium falciparum [1] was determined as 100%; with Plasmodium falciparum [2], 100%; in the assay with HepG2, 83%.

For `Nc1ncc(OC2CCCCC2)c(N)n1`, the Inhibition in the assay with Plasmodium falciparum [1] is reported as 94%; in the assay on Plasmodium falciparum [2], 0%; in the assay with HepG2, 0%.

`COc1ccc(-c2ccc(NC(=O)c3ccc(F)cc3)cc2)cc1CN1CCCN(C)CC1.O=C(O)C(F)(F)F`: the Inhibition in the assay on Plasmodium falciparum [1] was determined as 98%; with Plasmodium falciparum [2], 35%; in the assay with HepG2 it was 29%.

Regarding `COc1cc(OC)cc(C(=O)Nc2cccc(-c3cn4ccc(C)cc4n3)c2)c1`, the Inhibition in the assay with Plasmodium falciparum [1] was found to be 86%; in the assay on Plasmodium falciparum [2], 45%; with HepG2, 4%.

Take `O=C(/C=C/c1ccc(Cl)c(Cl)c1)NCCCCCN1CCC(NC(=O)Nc2ccc(F)cc2F)CC1`: the Inhibition was found to be 100% in the assay with Plasmodium falciparum [1], 23% in the assay with Plasmodium falciparum [2] and 14% with HepG2.

Turning to `CN(c1ccc2c(c1)nc(NCc1ccccc1)n2C)c1ccnc(Nc2ccc(CS(C)(=O)=O)cc2)n1.Cl`, the Inhibition in the assay on Plasmodium falciparum [1] is reported as 94%; in the assay on Plasmodium falciparum [2], 69%; with HepG2, 61%.

In the case of `CCc1cc(OC)c(C(=O)NC2CCN(C[C@H](O)c3ccnc4ccc(OC)cc34)CC2)cc1Br`, the Inhibition with Plasmodium falciparum [1] is on record as 98%; in the assay on Plasmodium falciparum [2], 56%; in the assay with HepG2 it was 6%.

As for `N#Cc1ccccc1S(=O)(=O)N1CCCC(CNC(=O)[C@H](CC2CCCCC2)NC(=O)c2cc3ccccc3s2)C1` (stereo partly specified), the Inhibition turned out to be 97% in the assay on Plasmodium falciparum [1], 92% with Plasmodium falciparum [2] and 9% in the assay on HepG2.

As to `COc1ccccc1/C=C/C(=O)NCCC1CCN(CCCCCNC(=O)/C=C/c2ccc(Cl)c(Cl)c2)CC1`, the Inhibition was determined as 94% in the assay on Plasmodium falciparum [1], 0% with Plasmodium falciparum [2] and 34% with HepG2.

`CN1CCC(NCc2ccc(-c3ccc(S(=O)(=O)NCc4ccccc4)s3)cc2)CC1.O=C(O)C(F)(F)F`: the figures for the Inhibition with Plasmodium falciparum [1], with Plasmodium falciparum [2] and with HepG2 were 99%, 95% and 77%, respectively.

For the molecule `O=C(/C=C/c1ccc(Cl)c(Cl)c1)NCCCCCCN1CCN(C(=O)Nc2cc(F)cc(F)c2)CC1`, the Inhibition with Plasmodium falciparum [1] is 86%; in the assay with Plasmodium falciparum [2], 0%; in the assay on HepG2 it was 23%.

`Cc1nccc2c(NC(=O)N[C@@H]3CCN(c4ncc(C(F)(F)F)cc4Br)C3)cccc12.Cl`: the figures for the Inhibition in the assay with Plasmodium falciparum [1], in the assay on Plasmodium falciparum [2] and with HepG2 were 96%, 27% and 21%, respectively.

Take `Cc1[nH]c(C)c(-c2ccc(-c3ccccc3C(F)(F)F)nc2)c(=O)c1Br`: the values for the Inhibition in the assay with Plasmodium falciparum [1], in the assay on Plasmodium falciparum [2] and in the assay on HepG2 were 97%, 96% and 0%, respectively.

For `CN(C)Cc1ccc(-c2ccc3c(Nc4ccc(Cl)cc4F)ccnc3c2)o1`, the Inhibition with Plasmodium falciparum [1] is 100%; in the assay on Plasmodium falciparum [2], 99%; in the assay with HepG2 it was 13%.

As to `COc1ccc2c(c1)CCCC2NCCCCNC(=O)c1ccc(NC(=O)c2ccc(Cl)cc2)cc1` (stereo unspecified), the Inhibition was determined as 100% in the assay with Plasmodium falciparum [1], 49% in the assay with Plasmodium falciparum [2] and 27% in the assay on HepG2.

`Cc1ccc(C)c2c1[nH]c1ccc(C3=NCCN3)cc12.Cl`: the Inhibition with Plasmodium falciparum [1] stood at 100%; in the assay on Plasmodium falciparum [2], 0%; in the assay on HepG2 it was 29%.

`O=C(Nc1ccc(-c2cccc(CN3CCC(O)CC3)c2)cc1)c1cccc(Cl)c1.O=C(O)C(F)(F)F`: the Inhibition with Plasmodium falciparum [1] is on record as 94%; in the assay with Plasmodium falciparum [2], 14%; in the assay with HepG2, 50%.

In the case of `CCc1cn2c3c(cc(C(=O)N[C@@H](Cc4cc(F)cc(F)c4)[C@H](O)CNC4CC4)cc13)N(C)S(=O)(=O)CC2.O=CO`, the Inhibition in the assay on Plasmodium falciparum [1] is recorded as 100%; in the assay on Plasmodium falciparum [2], 99%; in the assay with HepG2, 3%.

Take `CON=Cc1ccn(-c2ccc(O)c3c2C[C@H]2C[C@H]4[C@H](N(C)C)C(O)=C(C(N)=O)C(=O)[C@@]4(O)C(O)=C2C3=O)c1.O=S(=O)(O)O`: the Inhibition is on record as 96% in the assay with Plasmodium falciparum [1], 70% in the assay with Plasmodium falciparum [2] and 3% with HepG2.

`Cc1cc(N[C@@H](Cc2ccccc2)C(=O)NC2CCCC2)nc(NCCc2cccs2)n1.O=C(O)C(F)(F)F`: the Inhibition in the assay with Plasmodium falciparum [1] came out at 99%; with Plasmodium falciparum [2] it was 14%; in the assay on HepG2, 0%.

As for `Cc1nc(-c2ccc(-c3ccc(NC(=O)Nc4ccc(I)c(OCCN(C)C)c4)cc3)c(C)c2)no1.Cl`, the Inhibition in the assay on Plasmodium falciparum [1] is listed as 100%; in the assay with Plasmodium falciparum [2] it was 92%; in the assay with HepG2, 47%.

For the molecule `Cc1cc(Cl)ccc1NC(=O)NCCCCCN1CCC(c2c[nH]c3ccccc23)CC1`, the Inhibition was found to be 91% in the assay with Plasmodium falciparum [1], 8% in the assay with Plasmodium falciparum [2] and 59% in the assay with HepG2.

On to `COc1ccc(CNCc2cccc(-c3csc(-c4nc5ccccc5[nH]4)c3)c2)cc1.O=C(O)C(F)(F)F`, for which the values for the Inhibition in the assay on Plasmodium falciparum [1], in the assay with Plasmodium falciparum [2] and in the assay with HepG2 were 100%, 22% and 17%, respectively.

With `COc1cccc(Nc2nc(N)c3ccccc3n2)c1.Cl`, the Inhibition in the assay on Plasmodium falciparum [1] is reported as 88%; in the assay on Plasmodium falciparum [2], 47%; in the assay on HepG2, 18%.
